Here are results for eight compounds from PubChem BioAssay (Tox21).

Results filed as inconclusive are left out. Calls of active or inactive are those of the source. Unless noted, calls come from the whole dose curve; as a rule, active = well fitted curve in the direction sought with a large enough effect in the repeat runs; inconclusive = weak or mixed curves; inactive = no such curve, though single readings can be large; an effect the other way counts as inactive or inconclusive.

A short description of experiment [1]: qHTS assay to identify small molecule antagonists of the thyroid receptor (TR) signaling pathway - cell viability counter screen (AID 743064). Note: nearly all actives have a fitted effect of over 50% in size. Summed up:
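GH3.TRE-Luc rat pituitary cells dosed after 4 hr plating, co-stimulated with T3 at 1 nM final, incubated 23.5 h at 37 C. Viability measured in the same wells by CellTiter-Fluor fluorescence after 30 min further at 37 C.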

Experiment [2] is described as follows: qHTS assay to identify small molecule antagonists of the thyroid receptor (TR) signaling pathway (AID 743065). Note: series mostly up to about 70 µM; nearly all actives have a fitted effect of over 55% in size. In outline:
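GH3.TRE-Luc rat pituitary cells (two TREs driving luciferase) were dosed with compound, then stimulated with 1 nM T3 (final) for 23.5 h at 37 C. ONE-Glo luminescence was the read-out, with CellTiter-Fluor fluorescence as the cytotoxicity counter-screen.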

Experiment [3] deals with thyroid hormone receptor (rat, GH3 cells). In words: qHTS assay to identify small molecule agonists of the thyroid receptor (TR) signaling pathway (AID 743066; calls by dose curve).
The target of experiment [4] is Estrogen receptor (Homo sapiens) (UniProt P03372). In words: qHTS assay to identify small molecule antagonists of the estrogen receptor alpha (ER-alpha) signaling pathway (AID 743069; active = well fitted curve in the direction sought with a large enough effect in the signal ratio in the repeat runs, not every such curve was filed as active; the % refers to the signal ratio). Summed up:
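In this cell-based reporter format, GripTite HEK293 cells harbouring ER-alpha-UAS-bla were grown overnight with 2% charcoal-stripped FBS, dosed with DMSO-dissolved compounds, then challenged with 17beta-estradiol. After 18 hr at 37C, beta-lactamase activity was detected by FRET fluorescence.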
(qHTS replaces the single test concentration by a dilution series.)

Experiment [5] can be described thus: qHTS assay to identify small molecule antagonists of the estrogen receptor alpha (ER-alpha) signaling pathway - cell viability counter screen (AID 743074; calls by dose curve; note: nearly all actives have a fitted effect of over 45% in size).
For experiment [6], the target named is Estrogen receptor (Homo sapiens) (UniProt P03372). In words: qHTS assay to identify small molecule agonists of the estrogen receptor alpha (ER-alpha) signaling pathway (AID 743075; calls by dose curve).
Experiment [7] has the same target. Nature of the experiment: qHTS assay to identify small molecule agonists of the estrogen receptor alpha (ER-alpha) signaling pathway using the BG1 cell line (AID 743079). Note: nearly all actives have a fitted effect of over 20% in size. Note: potency is the fitted concentration of half-maximal effect.
Experiment [8] in a line: qHTS assay to identify small molecule antagonists of the estrogen receptor alpha (ER-alpha) signaling pathway using the BG1 cell line (AID 743080; calls by dose curve;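 note: BG1 cells stimulated with 17beta-estradiol alongside compound; series mostly up to about 70 µM; nearly all actives have a fitted effect of over 25% in size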). In outline: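 BG1Luc4E2, endogenous ER-alpha, 4xERE-luc; 5 d charcoal-stripped FBS, phenol red free; 24 h plating; cpd + 17beta-estradiol 21.5 h, 37 C/5% CO2; CellTiter-Fluor viability 30 min, then ONE-Glo luciferase 30 min RT.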

A short description of experiment [9]: qHTS assay to identify small molecule antagonists of the estrogen receptor alpha (ER-alpha) signaling pathway using the BG1 cell line - cell viability counter screen (AID 743081).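 Note: compound given together with 17beta-estradiol as the ER stimulus; series mostly up to about 70 µM; nearly all actives have a fitted effect of over 45% in size.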
For another experiment, the target named is Aromatase (Homo sapiens) (UniProt P11511). In words: qHTS assay to identify aromatase inhibitors (AID 743083). Note: series mostly up to about 70 µM; nearly all actives have a fitted effect of over 55% in size.
The nature of experiment [10]: qHTS assay to identify aromatase inhibitors - cell viability counter screen (AID 743084).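 Note: cells stimulated with testosterone during compound exposure; nearly all actives have a fitted effect of over 55% in size.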
A short description of experiment [11]: qHTS assay to identify small molecule that activate the aryl hydrocarbon receptor (AhR) signaling pathway - cell viability counter screen (AID 743086).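 Note: HepG2 liver cells carrying the AhR DRE luciferase reporter; series mostly up to about 70 µM; nearly all actives have a fitted effect of over 45% in size.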 In outline: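 HepG2-AhR-luc (HG2L7.5c1) cells, 4000/well, treated 24 h at 37 C with compound; viability measured as CellTiter-Fluor fluorescence after 30 min in the same wells as the luciferase read.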
A short description of experiment [12]: qHTS assay to identify small molecule antagonists of the peroxisome proliferator-activated receptor gamma (PPARg) signaling pathway - cell viability counter screen (AID 743194). Note: nearly all actives have a fitted effect of over 55% in size. As to conditions: Potency: co-treated with 50 nM rosiglitazone. Summed up: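 Cytotoxicity counter screen in PPARg-bla HEK293H cells, same wells as reporter assay. Compounds plus 50 nM rosiglitazone (final) for 17 h at 37 C, then viability read by CellTiter-Glo luminescence.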

Experiment [13] is described as follows: qHTS assay for small molecule agonists of the antioxidant response element (ARE) signaling pathway (AID 743202; active = well fitted activation curve with a large enough effect in the signal ratio in the repeat runs, not every such curve was filed as active; the % refers to the signal ratio). Summed up: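 HepG2 ARE-bla cells; 16 h treatment at 37 C; FRET-based beta-lactamase fluorescence read after 2 h substrate incubation at room temperature.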
A short description of experiment [14]: qHTS assay for small molecule agonists of the antioxidant response element (ARE) signaling pathway - cell viability counter screen (AID 743203; calls by dose curve; note: nearly all actives have a fitted effect of over 55% in size). In outline: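 ATP content via CellTiter-Glo luminescence served as the viability measure. Cells: ARE-bla HepG2, 2,000 per well. Exposure: 16 hrs, 37C/5% CO2.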
Experiment [15] in a line: qHTS assay for small molecule activators of the heat shock response signaling pathway (AID 743210; active = well fitted activation curve with a large enough effect in the signal ratio in the repeat runs, with a control signal flat, not every such curve was filed as active; the % refers to the signal ratio;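 note: HeLa cells with beta-lactamase reporter driven by heat shock elements; series mostly up to about 63 µM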). In outline:
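Following overnight attachment, HSE-bla HeLa cells received test compounds for 5 h at 37 C; beta-lactamase activity was then detected via FRET substrate fluorescence.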

Experiment [16] has as its target Aryl hydrocarbon receptor (Homo sapiens) (UniProt P35869). Nature of the experiment: qHTS assay to identify small molecule that activate the aryl hydrocarbon receptor (AhR) signaling pathway (AID 743085).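 For activation: HG2L7.5c1 human HepG2 liver cells with stably integrated DRE-driven firefly reporter; series mostly up to about 70 µM.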 Note: nearly all actives have a fitted effect of over 15% in size. Note: potency is the fitted concentration of half-maximal effect. Summed up:
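HepG2 cells stably carrying a 20-DRE firefly luciferase reporter (HG2L7.5c1) treated with compound for 24 hr at 37C. Luciferase read by ONE-Glo luminescence, with CellTiter-Fluor viability read first.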

Experiment [17] concerns the target Peroxisome proliferator-activated receptor gamma (Homo sapiens) (UniProt P37231). Nature of the experiment: qHTS assay to identify small molecule agonists of the peroxisome proliferator-activated receptor gamma (PPARg) signaling pathway (AID 743094; active = well fitted activation curve with a large enough effect in the signal ratio in the repeat runs, not every such curve was filed as active; the % refers to the signal ratio). Summed up:
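Agonism was assessed in a beta-lactamase reporter system, HEK293H cells with a stably integrated UAS-bla construct under PPARg control; the 17 h treatment at 37C preceded a 1 h room-temperature FRET substrate read.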

For experiment [18] the target is unchanged. In words: qHTS assay to identify small molecule antagonists of the peroxisome proliferator-activated receptor gamma (PPARg) signaling pathway (AID 743191; calls by dose curve; note: series mostly up to about 63 µM; nearly all actives have a fitted effect of over 30% in size). In outline:
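GeneBLAzer PPARg UAS-bla HEK293H cells, 5 h post-plating, exposed to compounds 17 h at 37C. LiveBLAzer B/G FRET substrate added for 1 h at room temperature; beta-lactamase reporter read by fluorescence intensity.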

Experiment [19] can be described thus: qHTS assay for small molecule activators of the heat shock response signaling pathway - cell viability counter screen (AID 743209). Note: nearly all actives have a fitted effect of over 50% in size. Summed up: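 Compounds dissolved in DMSO were added to overnight-plated HSE-bla HeLa cells and left 5 h at 37 C. Cell viability was quantified by luminescence using CellTiter-Glo.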

Chain of Aryl hydrocarbon receptor (Homo sapiens) (P35869 whole entry, looked up): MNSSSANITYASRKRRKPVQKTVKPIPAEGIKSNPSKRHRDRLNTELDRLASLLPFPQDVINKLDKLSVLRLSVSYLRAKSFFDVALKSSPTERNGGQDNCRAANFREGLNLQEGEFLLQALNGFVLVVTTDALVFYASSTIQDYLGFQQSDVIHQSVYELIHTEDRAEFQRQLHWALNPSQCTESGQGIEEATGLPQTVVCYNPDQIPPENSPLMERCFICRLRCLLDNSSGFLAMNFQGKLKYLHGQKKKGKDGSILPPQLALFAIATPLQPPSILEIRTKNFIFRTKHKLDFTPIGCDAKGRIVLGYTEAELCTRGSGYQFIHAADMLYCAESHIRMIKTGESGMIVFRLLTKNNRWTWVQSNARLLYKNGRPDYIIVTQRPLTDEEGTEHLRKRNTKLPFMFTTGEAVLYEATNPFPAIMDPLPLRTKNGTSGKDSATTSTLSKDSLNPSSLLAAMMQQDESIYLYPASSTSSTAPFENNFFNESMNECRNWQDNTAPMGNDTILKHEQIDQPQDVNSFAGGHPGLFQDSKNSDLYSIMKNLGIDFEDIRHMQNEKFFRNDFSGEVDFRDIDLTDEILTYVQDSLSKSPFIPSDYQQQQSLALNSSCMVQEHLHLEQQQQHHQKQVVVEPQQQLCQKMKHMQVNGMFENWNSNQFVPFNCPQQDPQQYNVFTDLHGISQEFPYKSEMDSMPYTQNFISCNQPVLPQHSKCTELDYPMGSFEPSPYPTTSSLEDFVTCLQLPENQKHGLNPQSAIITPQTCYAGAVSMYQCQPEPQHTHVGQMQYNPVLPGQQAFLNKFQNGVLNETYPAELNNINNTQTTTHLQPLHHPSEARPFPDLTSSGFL
Chain of Peroxisome proliferator-activated receptor gamma (Homo sapiens) (P37231 whole entry, looked up): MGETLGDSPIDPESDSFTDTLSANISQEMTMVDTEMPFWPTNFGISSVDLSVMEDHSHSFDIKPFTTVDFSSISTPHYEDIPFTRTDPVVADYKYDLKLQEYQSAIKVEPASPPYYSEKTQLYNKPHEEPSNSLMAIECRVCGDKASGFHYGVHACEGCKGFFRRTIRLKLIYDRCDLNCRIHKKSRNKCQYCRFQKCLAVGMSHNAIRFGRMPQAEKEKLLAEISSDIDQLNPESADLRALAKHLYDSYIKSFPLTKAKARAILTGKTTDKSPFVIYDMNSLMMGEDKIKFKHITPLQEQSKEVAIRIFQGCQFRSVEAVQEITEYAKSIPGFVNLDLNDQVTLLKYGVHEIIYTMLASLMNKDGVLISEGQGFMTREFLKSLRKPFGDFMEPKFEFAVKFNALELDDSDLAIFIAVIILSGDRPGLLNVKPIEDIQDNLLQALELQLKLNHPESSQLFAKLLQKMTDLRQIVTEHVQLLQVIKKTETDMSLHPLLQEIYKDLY
Chain of Estrogen receptor (Homo sapiens) (P03372 whole entry, looked up): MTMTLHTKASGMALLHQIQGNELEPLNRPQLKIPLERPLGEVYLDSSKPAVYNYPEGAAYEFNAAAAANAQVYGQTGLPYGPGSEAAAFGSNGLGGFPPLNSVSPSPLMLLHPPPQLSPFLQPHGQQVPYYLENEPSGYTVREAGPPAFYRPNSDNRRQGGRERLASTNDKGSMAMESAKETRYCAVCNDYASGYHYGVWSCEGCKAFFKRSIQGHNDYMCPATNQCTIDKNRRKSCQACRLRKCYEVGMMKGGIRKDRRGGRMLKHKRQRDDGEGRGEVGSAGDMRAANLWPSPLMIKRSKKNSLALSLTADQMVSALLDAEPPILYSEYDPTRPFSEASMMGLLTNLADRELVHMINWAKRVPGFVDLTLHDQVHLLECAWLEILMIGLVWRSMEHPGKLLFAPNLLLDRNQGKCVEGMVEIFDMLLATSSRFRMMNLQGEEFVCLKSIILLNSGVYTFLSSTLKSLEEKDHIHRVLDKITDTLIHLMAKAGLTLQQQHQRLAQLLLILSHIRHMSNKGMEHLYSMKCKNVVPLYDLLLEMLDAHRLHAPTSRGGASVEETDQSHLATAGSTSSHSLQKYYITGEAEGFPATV
Chain of Aromatase (Homo sapiens) (P11511 whole entry, looked up): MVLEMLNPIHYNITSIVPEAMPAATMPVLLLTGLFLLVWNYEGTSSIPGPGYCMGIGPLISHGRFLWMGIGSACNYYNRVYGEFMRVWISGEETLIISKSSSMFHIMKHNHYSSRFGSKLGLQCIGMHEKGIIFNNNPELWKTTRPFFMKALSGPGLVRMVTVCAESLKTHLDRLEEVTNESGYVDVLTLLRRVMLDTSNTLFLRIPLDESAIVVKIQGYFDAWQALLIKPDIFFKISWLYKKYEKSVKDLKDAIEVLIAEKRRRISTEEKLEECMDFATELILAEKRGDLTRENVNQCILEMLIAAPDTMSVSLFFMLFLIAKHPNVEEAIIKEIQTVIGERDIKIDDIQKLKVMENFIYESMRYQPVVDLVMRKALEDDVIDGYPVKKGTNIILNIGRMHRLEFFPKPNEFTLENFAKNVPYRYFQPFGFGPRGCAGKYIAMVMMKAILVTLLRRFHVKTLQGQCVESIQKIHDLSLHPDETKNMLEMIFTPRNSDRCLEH

On to `FC(Cl)(Cl)C(F)(Cl)Cl`, for which the Potency entry in [1], in [2], in experiment [3], in experiment [4], in [5] and in experiment [6] was “inactive” in each case. Further, the Potency entry (in [7]; in [8]; in experiment [9]; in the experiment with Aromatase (Homo sapiens); in experiment [10]; in experiment [11]) was “inactive” each time. The Potency result in [12], in [13], in experiment [14] and in experiment [15] was “inactive” throughout.
In the case of `CN[C@@H](C)[C@H](O)c1ccccc1`, the Potency entry in [1], in [2], in experiment [3], in experiment [4], in experiment [5] and in [6] was “inactive” in each case. The Potency entry (in experiment [8]; in [9]; with Aromatase (Homo sapiens); in experiment [10]; in experiment [16]; in experiment [11]) was “inactive” in each case. Moreover, the Potency result in experiment [17], in experiment [18], in experiment [12], in [13], in experiment [14] and in experiment [19] was “inactive” throughout. Besides, the Potency result in [15] was “inactive”. Besides, the Potency in experiment [7] was 26.6 µM (active).
`C=C(C)C(=O)OCCCCOC(=O)C(=C)C`: the Potency entry in experiment [1], in experiment [2], in experiment [3], in [4], in experiment [5] and in experiment [6] was “inactive” throughout. The Potency entry in experiment [7], in experiment [8], in experiment [9], in experiment [10], in experiment [11] and in experiment [17] was “inactive” in each case. Besides, the Potency result in experiment [12], in experiment [13], in experiment [14], in [19] and in [15] was “inactive” each time.
Turning to `C=CCc1ccccc1O`, the Potency result in experiment [1], in [2], in experiment [3], in experiment [4], in experiment [5] and in experiment [6] was “inactive” in each case. In addition, the Potency entry (in experiment [7]; in experiment [9]; with Aromatase (Homo sapiens); in experiment [10]; in [16]; in [11]) was “inactive” each time. For the same compound, the Potency result in experiment [12], in experiment [14] and in experiment [15] was “inactive” in each case.
Take `CCCCC#N`: the Potency entry in [1], in experiment [2], in [3], in experiment [4], in [5] and in [6] was “inactive” in each case. In addition, the Potency entry (in [7]; in experiment [9]; in the experiment with Aromatase (Homo sapiens); in experiment [10]; in experiment [16]; in experiment [11]) was “inactive” in each case. For the same compound, the Potency entry in experiment [12], in experiment [13], in experiment [14] and in experiment [15] was “inactive” throughout.
Consider `CON(C)C(=O)Nc1ccc(Cl)cc1`, for which the Potency entry in experiment [1], in [2], in [3], in [4], in [5] and in experiment [6] was “inactive” throughout. The Potency entry (in experiment [7]; in [8]; in experiment [9]; with Aromatase (Homo sapiens); in [10]; in experiment [11]) was “inactive” throughout. Besides, the Potency result in [18], in [12], in [13], in [14], in [19] and in experiment [15] was “inactive” each time. Further, the Potency in experiment [16] was 27.3 µM (active).
In the case of `CCOP(=S)(S)OCC`, the Potency entry in [1], in [2], in experiment [3], in [4], in [5] and in experiment [6] was “inactive” in each case. Moreover, the Potency entry (in experiment [7]; in experiment [8]; in [9]; with Aromatase (Homo sapiens); in experiment [10]; in experiment [16]) was “inactive” in each case. Also, the Potency result in experiment [11], in [18], in experiment [12], in experiment [13], in [14] and in experiment [19] was “inactive” each time. In addition, in experiment [15], the Potency result was “inactive”.
For the compound `C1CS1`, the Potency entry in experiment [1], in [2], in experiment [3], in experiment [5], in [6] and in [7] was “inactive” in each case. The Potency entry (in experiment [8]; in experiment [9]; with Aromatase (Homo sapiens); in [10]; in experiment [16]; in [11]) was “inactive” each time. Also, the Potency entry in [12], in [13], in experiment [14], in experiment [19] and in [15] was “inactive” throughout.
